Assay results reported in PubChem BioAssay AID1159580 (chemical genetic matrix, 2015).
Screen size: about 5,500 compounds; about 2,000 (36%) were called active. Another 18% or so got no clear call; they are omitted. No stated cut-off is given here; in the data, active means normalized growth mostly below about 0.91 (no sharp cut-off); inconclusive means no clear call, values can overlap the other calls; inactive means mostly above about 0.92. Some of the results follow.

Assay: chemical genetic growth profiling, strain panel (AID 1159580);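 further: tested at 20 µM; growth read once vehicle control cultures reached saturation at 30 °C; 1 = growth at the plate median or of vehicle wells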
Details: growth OD
[1] = S. cerevisiae deletion strains, locus YAL013W, strain DEP1, stronger effect = lower value
[2] = S. cerevisiae deletion strains, locus YJR075W, strain HOC1, stronger effect = lower value
[3] = S. cerevisiae deletion strains, locus YMR307W, strain GAS1, stronger effect = lower value
[4] = S. cerevisiae deletion strains, locus YNL322C, strain KRE1, stronger effect = lower value
[5] = S. cerevisiae deletion strains, locus YPL055C, strain LGE1, stronger effect = lower value
[6] = S. cerevisiae deletion strains, locus YBR229C, strain ROT2, stronger effect = lower value
[7] = S. cerevisiae deletion strains, locus YCL061C, strain MRC1, stronger effect = lower value
[8] = S. cerevisiae deletion strains, locus YDL101C, strain DUN1, stronger effect = lower value
[9] = S. cerevisiae deletion strains, locus YDL134C, strain PPH21, stronger effect = lower value
[10] = S. cerevisiae deletion strains, locus YDR150W, strain NUM1, stronger effect = lower value
[11] = S. cerevisiae deletion strains, locus YEL061C, strain CIN8, stronger effect = lower value
[12] = S. cerevisiae deletion strains, locus YGR078C, strain PAC10, stronger effect = lower value
[13] = S. cerevisiae deletion strains, locus YHR030C, strain SLT2, stronger effect = lower value
[14] = S. cerevisiae deletion strains, locus YJR043C, strain POL32, stronger effect = lower value
[15] = S. cerevisiae deletion strains, locus YKL190W, strain CNB1, stronger effect = lower value
[16] = S. cerevisiae deletion strains, locus YLR039C, strain RIC1, stronger effect = lower value
[17] = S. cerevisiae deletion strains, locus YLR058C, strain SHM2 (second series), stronger effect = lower value
[18] = S. cerevisiae deletion strains, locus YLR085C, strain ARP6, stronger effect = lower value
[19] = S. cerevisiae deletion strains, locus YLR262C, strain YPT6, stronger effect = lower value
[20] = S. cerevisiae deletion strains, locus YML094W, strain GIM5, stronger effect = lower value
[21] = S. cerevisiae deletion strains, locus YMR219W, strain ESC1, stronger effect = lower value
[22] = S. cerevisiae deletion strains, locus YMR263W, strain SAP30, stronger effect = lower value
[23] = S. cerevisiae deletion strains, locus YNL128W, strain TEP1, stronger effect = lower value
[24] = S. cerevisiae deletion strains, locus YNL153C, strain GIM3, stronger effect = lower value
[25] = S. cerevisiae deletion strains, locus YNL298W, strain CLA4 (second series), stronger effect = lower value
[26] = S. cerevisiae deletion strains, locus YNR030W, strain Alg12, stronger effect = lower value
[27] = S. cerevisiae deletion strains, locus YOL006C, strain TOP1, stronger effect = lower value
[28] = S. cerevisiae deletion strains, locus YPL241C, strain CIN2, stronger effect = lower value
[29] = S. cerevisiae deletion strains, locus YPR135W, strain CTF4, stronger effect = lower value
[30] = S. cerevisiae deletion strains, locus YJL187C, strain SWE1, stronger effect = lower value

Measured: normalized growth

CN1CCc2cccc(Cl)c2CC1
inactive: [1] 0.986 | S. cerevisiae deletion strains, locus YAL040C, strain CLN3, stronger effect = lower value 1 | S. cerevisiae deletion strains, locus YCL061C, strain MRC1 (second series), stronger effect = lower value 1.01 | S. cerevisiae deletion strains, locus YDR363W, strain ESC2, stronger effect = lower value 1 | S. cerevisiae deletion strains, locus YER002W, strain NOP16, stronger effect = lower value 1 | [2] 0.993 | [3] 1.01 | S. cerevisiae deletion strains, locus YNL175C, strain NOP13, stronger effect = lower value 1.01 | S. cerevisiae deletion strains, locus YNL197C, strain WHI3, stronger effect = lower value 1.01 | S. cerevisiae deletion strains, locus YNL224C, strain SQS1, stronger effect = lower value 1 | [4] 1 | S. cerevisiae deletion strains, locus YOR083W, strain WHI5 (second series), stronger effect = lower value 1.01 | [5] 0.998

Cc1cccc2c1N(C(=S)Nc1ccccc1Cl)CCC2
inactive: [1] 0.966 | [8] 0.972 | [10] 1.01 | S. cerevisiae deletion strains, locus YGR229C, strain SMI1, stronger effect = lower value 0.997 | [14] 0.997 | [17] 0.95 | [22] 0.915 | [23] 0.914 | [4] 0.989 | [26] 0.906 | [5] 0.93 | [28] 0.859
active: [6] 0.821 | [7] 0.898 | [9] 0.911 | [11] 0.845 | [12] 0.907 | [13] 0.331 | S. cerevisiae deletion strains, locus YHR087W, strain rtc3, stronger effect = lower value 0.787 | [2] 0.876 | [15] 0.648 | [16] 0.439 | [18] 0.602 | [19] 0.406 | [20] 0.712 | [21] 0.851 | [3] 0.219 | [24] 0.913 | [25] 0.582 | [27] 0.508 | [29] 0.273

CC(=O)CC(=O)Nc1ccccc1Cl
inactive: [1] 1 | [6] 0.997 | [8] 0.979 | [9] 0.998 | [10] 0.97 | [11] 1.02 | [12] 0.993 | [13] 0.966 | [30] 0.995 | [14] 0.982 | [2] 1.03 | [15] 1.01 | [16] 0.993 | [17] 1.01 | [18] 0.967 | [19] 1.02 | [20] 1.02 | [21] 0.993 | [22] 0.999 | [3] 0.947 | [23] 0.987 | [24] 1.02 | [25] 1 | [4] 0.992 | [26] 1 | [27] 1.01 | [5] 1 | [28] 0.978 | [29] 0.925 | S. cerevisiae strains, strain wild type, stronger effect = lower value 0.971

N[C@@H](CC(=O)N1CCn2c(nnc2C(F)(F)F)C1)Cc1cc(F)c(F)cc1F
inactive: S. cerevisiae deletion strains, locus YAL021C, strain ccr4, stronger effect = lower value 0.992 | S. cerevisiae deletion strains, locus YAL026C, strain drs2, stronger effect = lower value 0.97 | S. cerevisiae deletion strains, locus YAL030W, strain snc1, stronger effect = lower value 0.985 | S. cerevisiae deletion strains, locus YBL061C, strain skt5, stronger effect = lower value 0.985 | S. cerevisiae deletion strains, locus YBR009C, strain hhf1, stronger effect = lower value 0.949 | S. cerevisiae deletion strains, locus YBR023C, strain chs3, stronger effect = lower value 0.993 | S. cerevisiae deletion strains, locus YBR171W, strain sec66, stronger effect = lower value 0.992 | S. cerevisiae deletion strains, locus YBR231C, strain swc5, stronger effect = lower value 0.995 | S. cerevisiae deletion strains, locus YBR279W, strain paf1, stronger effect = lower value 0.988 | S. cerevisiae deletion strains, locus YCL011C, strain gbp2, stronger effect = lower value 0.982 | S. cerevisiae deletion strains, locus YCL016C, strain dcc1, stronger effect = lower value 0.992 | [7] 0.987 | S. cerevisiae deletion strains, locus YCL069W, strain vba3, stronger effect = lower value 0.984 | S. cerevisiae deletion strains, locus YCR088W, strain abp1, stronger effect = lower value 0.984 | S. cerevisiae deletion strains, locus YDL005C, strain med2, stronger effect = lower value 0.983 | S. cerevisiae deletion strains, locus YDL040C, strain nat1, stronger effect = lower value 0.992 | S. cerevisiae deletion strains, locus YDR001C, strain nth1, stronger effect = lower value 0.985 | S. cerevisiae deletion strains, locus YDR069C, strain doa4, stronger effect = lower value 0.971 | S. cerevisiae deletion strains, locus YDR137W, strain rgp1, stronger effect = lower value 1.01 | S. cerevisiae deletion strains, locus YDR159W, strain sac3, stronger effect = lower value 0.952 | S. cerevisiae deletion strains, locus YDR195W, strain ref2 0.941 | S. cerevisiae deletion strains, locus YDR297W, strain sur2, stronger effect = lower value 0.978 | S. cerevisiae deletion strains, locus YDR334W, strain swr1, stronger effect = lower value 0.982 | S. cerevisiae deletion strains, locus YDR335W, strain msn5, stronger effect = lower value 0.991 | S. cerevisiae deletion strains, locus YDR392W, strain spt3, stronger effect = lower value 0.887 | S. cerevisiae deletion strains, locus YEL003W, strain gim4, stronger effect = lower value 0.966 | S. cerevisiae deletion strains, locus YEL037C, strain rad23, stronger effect = lower value 0.983 | S. cerevisiae deletion strains, locus YEL061C, strain CIN8 (second series), stronger effect = lower value 0.983 | S. cerevisiae deletion strains, locus YER015W, strain faa2, stronger effect = lower value 0.978 | S. cerevisiae deletion strains, locus YER016W, strain bim1, stronger effect = lower value 0.995 | S. cerevisiae deletion strains, locus YER111C, strain swi4, stronger effect = lower value 0.988 | S. cerevisiae deletion strains, locus YER155C, strain BEM2 (second series), stronger effect = lower value 0.966 | S. cerevisiae deletion strains, locus YFR010W, strain ubp6, stronger effect = lower value 0.975 | S. cerevisiae deletion strains, locus YGL167C, strain pmr1, stronger effect = lower value 0.964 | S. cerevisiae deletion strains, locus YGL173C, strain kem1, stronger effect = lower value 0.985 | S. cerevisiae deletion strains, locus YGL227W, strain vid30, stronger effect = lower value 0.967 | S. cerevisiae deletion strains, locus YGL240W, strain doc1, stronger effect = lower value 0.981 | S. cerevisiae deletion strains, locus YGL253W, strain hxk2, stronger effect = lower value 0.996 | S. cerevisiae deletion strains, locus YHR013C, strain ard1, stronger effect = lower value 0.944 | S. cerevisiae deletion strains, locus YHR027C, strain rpn1, stronger effect = lower value 0.985 | [13] 1.03 | S. cerevisiae deletion strains, locus YHR079C, strain IRE1, stronger effect = lower value 0.985 | S. cerevisiae deletion strains, locus YHR142W, strain chs7, stronger effect = lower value 1.01 | S. cerevisiae deletion strains, locus YJL092W, strain hpr5, stronger effect = lower value 0.989 | S. cerevisiae deletion strains, locus YJL095W, strain BCK1 (second series), stronger effect = lower value 0.993 | S. cerevisiae deletion strains, locus YJL095W, strain BCK1, stronger effect = lower value 0.96 | S. cerevisiae deletion strains, locus YJL115W, strain asf1, stronger effect = lower value 0.984 | S. cerevisiae deletion strains, locus YJL129C, strain trk1, stronger effect = lower value 1.01 | S. cerevisiae deletion strains, locus YJL154C, strain vps35, stronger effect = lower value 0.987 | S. cerevisiae deletion strains, locus YJL164C, strain tpk1, stronger effect = lower value 1 | S. cerevisiae deletion strains, locus YJL166W, strain qcr8, stronger effect = lower value 0.993 | [30] 0.98 | S. cerevisiae deletion strains, locus YJR066W, strain TOR1, stronger effect = lower value 0.928 | S. cerevisiae deletion strains, locus YKL160W, strain elf1, stronger effect = lower value 1.01 | S. cerevisiae deletion strains, locus YKR026C, strain gcn3, stronger effect = lower value 0.972 | S. cerevisiae deletion strains, locus YKR091W, strain srl3, stronger effect = lower value 0.955 | S. cerevisiae deletion strains, locus YLL001W, strain dnm1, stronger effect = lower value 0.992 | S. cerevisiae deletion strains, locus YLL026W, stronger effect = lower value 0.995 | S. cerevisiae deletion strains, locus YLL041C, strain sdh2, stronger effect = lower value 0.994 | S. cerevisiae deletion strains, locus YLR027C, strain aat2, stronger effect = lower value 0.988 | S. cerevisiae deletion strains, locus YLR113W, strain HOG1, stronger effect = lower value 0.978 | S. cerevisiae deletion strains, locus YLR221C, strain rsa3, stronger effect = lower value 0.989 | S. cerevisiae deletion strains, locus YLR258W, strain gsy2, stronger effect = lower value 0.979 | S. cerevisiae deletion strains, locus YLR262C, strain YPT6 (second series), stronger effect = lower value 1 | S. cerevisiae deletion strains, locus YLR320W, strain mms22, stronger effect = lower value 0.998 | S. cerevisiae deletion strains, locus YLR342W, strain FKS1, stronger effect = lower value 0.958 | S. cerevisiae deletion strains, locus YLR357W, strain rsc2, stronger effect = lower value 0.989 | S. cerevisiae deletion strains, locus YLR370C, strain arc18, stronger effect = lower value 0.977 | S. cerevisiae deletion strains, locus YLR384C, strain iki3, stronger effect = lower value 0.969 | S. cerevisiae deletion strains, locus YML120C, strain ndi1, stronger effect = lower value 0.988 | S. cerevisiae deletion strains, locus YMR058W, strain fet3, stronger effect = lower value 0.977 | S. cerevisiae deletion strains, locus YMR125W, strain sto1, stronger effect = lower value 0.974 | S. cerevisiae deletion strains, locus YMR129W, stronger effect = lower value 0.984 | S. cerevisiae deletion strains, locus YMR205C, strain PFK2, stronger effect = lower value 0.96 | S. cerevisiae deletion strains, locus YMR231W, strain pep5, stronger effect = lower value 0.977 | S. cerevisiae deletion strains, locus YNL071W, strain lat1, stronger effect = lower value 0.979 | S. cerevisiae deletion strains, locus YNL183C, strain NPR1, stronger effect = lower value 0.898 | S. cerevisiae deletion strains, locus YNL209W, strain ssb2, stronger effect = lower value 0.986 | S. cerevisiae deletion strains, locus YNL248C, strain rpa49, stronger effect = lower value 1.01 | S. cerevisiae deletion strains, locus YNL322C, strain KRE1 (second series), stronger effect = lower value 0.975 | S. cerevisiae deletion strains, locus YNR049C, strain mso1, stronger effect = lower value 0.98 | S. cerevisiae deletion strains, locus YOR001W, strain rrp6, stronger effect = lower value 1.01 | S. cerevisiae deletion strains, locus YOR070C, strain gyp1, stronger effect = lower value 0.995 | S. cerevisiae deletion strains, locus YOR080W, strain dia2, stronger effect = lower value 0.976 | S. cerevisiae deletion strains, locus YOR083W, strain WHI5, stronger effect = lower value 1.01 | S. cerevisiae deletion strains, locus YOR106W, strain vam3, stronger effect = lower value 0.994 | S. cerevisiae deletion strains, locus YOR231W, strain MKK1, stronger effect = lower value 0.975 | S. cerevisiae deletion strains, locus YOR265W, strain rbl2, stronger effect = lower value 0.993 | S. cerevisiae deletion strains, locus YOR270C, strain vph1, stronger effect = lower value 0.984 | S. cerevisiae deletion strains, locus YOR290C, strain snf2, stronger effect = lower value 0.903 | S. cerevisiae deletion strains, locus YPL051W, strain arl3, stronger effect = lower value 1.01 | S. cerevisiae deletion strains, locus YPL078C, strain atp4, stronger effect = lower value 0.992 | S. cerevisiae deletion strains, locus YPL106C, strain sse1, stronger effect = lower value 0.976 | S. cerevisiae deletion strains, locus YPL240C, strain hsp82, stronger effect = lower value 0.965 | S. cerevisiae deletion strains, locus YPL256C, strain CLN2, stronger effect = lower value 0.981
